Compound activity deposited in PubChem by several laboratories.
esBAF inh = inhibitors of esBAF chromatin remodeling in mouse ES cells | Bmi1-luciferase knock-in reporter, 24 h; 100% = twice the neutral-well signal | reporter increase, % at 12.5 µM | 2% of 350,000 active | AID 602393; in the data active = activation above about 40%; inconclusive = no clear call, values can overlap the other calls;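 note: 0% = median of the plate's neutral control wells and 100% = double that signal; a rise in the Bmi1 reporter signal indicates esBAF inhibition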
SMARCA2 act = activators of SMARCA2 function. activation, % at 9.1 µM. 1% of 370,000 active. AID 652017. MG213 cells, MMTV-luciferase reporter, dexamethasone, overnight; in the data active = activation above about 7.8%;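 note: 0% = vehicle wells and 100% = reference activator wells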
Rtt109 Vps75 = C. albicans Rtt109 histone acetyltransferase inhibition | AID 540336 | purified Rtt109/Vps75, ThioGlo CoA-SH fluorescence, 4 h | inhibition, % at 34.9 µM | 0.16% of 330,000 active;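 active = inhibition of at least 50% in every replicate; inconclusive = best replicate reaches 50% inhibition but some replicates fall short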
Target sequence (Q5AAJ8 whole entry, looked up): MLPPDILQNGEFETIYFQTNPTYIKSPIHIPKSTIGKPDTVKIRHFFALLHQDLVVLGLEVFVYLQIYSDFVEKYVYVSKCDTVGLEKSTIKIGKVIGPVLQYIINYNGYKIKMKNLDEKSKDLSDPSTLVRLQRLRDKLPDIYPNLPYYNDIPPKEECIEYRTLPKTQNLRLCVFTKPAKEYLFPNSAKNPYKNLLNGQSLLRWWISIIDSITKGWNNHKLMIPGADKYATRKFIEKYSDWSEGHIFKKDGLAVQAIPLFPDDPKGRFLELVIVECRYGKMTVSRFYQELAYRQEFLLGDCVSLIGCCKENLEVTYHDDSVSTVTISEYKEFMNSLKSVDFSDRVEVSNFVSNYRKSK
Dyrk1A ADPGlo = Dyrk1A (rat) kinase inhibition | ADP-Glo luminescence, NFATc1 peptide | inhibition, % at 12.5 µM | 0.43% of 310,000 active | Q63470; in the data active = inhibition above about 50%;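 note: plate controls were vehicle with enzyme for no effect and no enzyme for full effect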
CDK5 inh = CDK5/p35 (human) kinase inhibition. inhibition, % at 10 µM. Recombinant CDK5/p35, ADP-Glo luminescence, 60 min. 0.01% of 330,000 active. AID 488839. Q00535+Q15078;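 active = highest replicate inhibition of at least 50% and at least 75% of replicates reaching 50%; inconclusive = only one of the two criteria met; inactive = both criteria failed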;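 note: plate controls were DMSO neutral control for no effect and GW8510 at 10 µM for full effect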
dFosB activator = mouse delta FosB homodimer activation. activation, % at 25 µM. purified delta FosB, TAMRA-CDK5 oligo fluorescence polarization; percent of positive-control signal above neutral wells. AID 493131. 0.99% of 340,000 active;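 active = mean activation above about 17%, with every replicate also reaching it, limit read from the data, passing the limit was not always enough; inconclusive = only one of the two conditions met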
Target sequence (P13346 whole entry, looked up): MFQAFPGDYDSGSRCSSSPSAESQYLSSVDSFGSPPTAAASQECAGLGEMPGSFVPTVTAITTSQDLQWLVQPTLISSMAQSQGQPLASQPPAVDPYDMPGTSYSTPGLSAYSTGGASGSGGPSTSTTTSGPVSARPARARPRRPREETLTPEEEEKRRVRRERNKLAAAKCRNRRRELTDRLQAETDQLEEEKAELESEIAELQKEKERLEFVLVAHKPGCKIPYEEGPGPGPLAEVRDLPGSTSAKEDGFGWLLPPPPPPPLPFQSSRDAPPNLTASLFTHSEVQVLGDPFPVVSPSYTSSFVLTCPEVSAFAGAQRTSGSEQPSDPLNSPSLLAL
SMARCA2 act conf = confirmation of SMARCA2 (BRM) function activators; shares compounds with SMARCA2 act; MG213 cells, MMTV-luciferase with dexamethasone, luminescence, overnight; MG213 cells expressing E1A, Rb sequestered; DMSO wells 0%, reference activator 100%; activation, % at 9.1 µM; 30% of 3,500 active;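 active = activation above its plate's cutoff, the mean activation of tested wells plus 3 SD, cut at about 7.9% in these data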
GAL4-VP16 Luc = activates GAL4-VP16 luciferase, flagging SMARCA2 activator hits; shares compounds with SMARCA2 act; HEK293 GAL4-VP16 pG5luc reporter, luciferase luminescence; scaled: DMSO wells 0%, SAHA wells 100%; activation, % at 9.1 µM; 41% of 3,500 active; AID 686939;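 active = activation above the solvent-only control well mean plus 3 SD, averaged across control plates, cut at about 5.2% in these data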
* marks the source's active call; other numbers are inactive results; ? = inconclusive; nt = no result given. Most compounds without a hit are left out; they make up all but 3.2% or so of the library.

SMILES | esBAF inh | SMARCA2 act | Rtt109 Vps75 | Dyrk1A ADPGlo | CDK5 inh | dFosB activator | SMARCA2 act conf | GAL4-VP16 Luc
Cc1cnc(NC(=O)Nc2ccc(Cl)cc2)s1 | nt | 12* | -1 | 1 | 2 | -4 | 8.3* | 11*
CC=Cc1ccc2n(c1=O)C[C@H]1[C@H](CO)[C@@H](C(=O)N3CCOCC3)N(Cc3ccccc3)[C@@H]21 (mixture of isomers) | -3 | nt | nt | nt | nt | nt | nt | nt
O=C(NCCc1ccccc1)c1ccc2c(c1)OCO2 | -74 | -4 | 4 | 1 | 2 | -4 | nt | nt
O=C(c1ccc(Cl)c(S(=O)(=O)N2CCCC2)c1)N1CCCCC1 | nt | 0 | -9 | nt | 1 | 8 | nt | nt
CO[C@@H]1CC[C@H]2CCN(C)C(=O)[C@H](C)N(C)C(=O)c3cc(C#N)ccc3OC[C@H]1O2 | 5 | nt | nt | nt | nt | nt | nt | nt
COc1cccc(CC(NC(C)=O)C(=O)NC2CCN(c3c4c(nc5ncnn35)CCC4)CC2)c1 (configuration not stated) | nt | 8.4* | -10 | -3 | -1 | 0 | -2 | 0
CCC(=O)N1C[C@@H]2[C@H](c3ccccc31)[C@@H](CO)N2Cc1ccccc1F | 1 | nt | nt | nt | nt | nt | nt | nt
COC(=O)C[C@H]1CC[C@H]2[C@H](COc3ccc(NC(=O)c4cccc(OC)c4)cc3C(=O)N2C)O1 | 2 | nt | nt | nt | nt | nt | nt | nt
COc1ccc(CCn2c(SCCN3CCCCC3)nc3ccccc3c2=O)cc1OC | -8 | 13* | 6 | 3 | 1 | 10 | 2 | 2
CC(C)CCNC(=O)C(=O)Nc1ccccc1 | ? | 9.1* | -1 | 7 | -1 | 3 | 6 | 7.2*
CCOC(=O)c1sc(/N=C/N(C)C)nc1C | nt | 1 | 4 | -8 | 1 | -2 | nt | nt
Cc1csc(NC(=O)c2ccc[nH]c2=O)n1 | 9 | 9.1* | 0 | 6 | 2 | -11 | 13* | 9.8*
CCC(=O)Nc1ccc(NC(=O)c2ccc3c(c2)OCO3)cc1 | -28 | -1 | 5 | 6 | 1 | 6 | nt | nt
CCOC(=O)c1ccc(NC(=O)C2C3CCC(C3)C2C(=O)O)cc1 (configuration not stated) | 15 | 5 | 4 | -9 | 1 | -4 | nt | nt
CO[C@H]1CC[C@H]2CCOc3ccc(C#N)cc3C(=O)N(C)C[C@@H](OC)[C@H](C)C(=O)N(C)C[C@@H]1O2 | 1 | nt | nt | nt | nt | nt | nt | nt
O=[N+]([O-])c1cc(C(F)(F)F)ccc1NCCc1c[nH]c2ccccc12 | 8 | -1 | 0 | 0 | 1 | -6 | nt | nt
COc1ccccc1CN1CCSCC1 | nt | 9.8* | -5 | 9 | 2 | 8 | -1 | -1
COc1cccc(NC(=O)CSc2nnc(NC(=O)C3CCC3)s2)c1 | -9 | 0 | -1 | 4 | -1 | -1 | nt | nt
CC(C)NC(=O)N(C)C[C@@H]1OCCCC[C@@H](C)Oc2ccc(NS(=O)(=O)c3ccc(F)cc3)cc2C(=O)N([C@@H](C)CO)C[C@@H]1C | -7 | nt | nt | nt | nt | nt | nt | nt
CC=Cc1ccc2n(c1=O)C[C@H]1[C@H](CO)[C@@H](C(=O)NCc3ccc(F)cc3)N(C)[C@@H]21 (mixture of isomers) | -2 | nt | nt | nt | nt | nt | nt | nt
Cc1cc(NC(=O)c2ccco2)sc1C | 29 | 9.1* | 4 | -1 | 2 | -4 | 12* | 11*
O=C(NCCCCc1ccccc1)c1cccc(NC(=O)C2CCC2)c1 | -2 | -5 | 2 | nt | 0 | -2 | nt | nt
CN1CCN(c2ccc(-c3cc(NC=O)c4ncc(-c5ccc(F)cc5)n4c3)cc2)CC1 | -1 | 10* | nt | nt | nt | nt | 14* | 12*
CN(C)c1ccc(CNn2cnnc2SCc2ccccc2F)cc1 | 20 | 10* | -2 | -13 | -1 | -6 | 2 | 3
CC(=O)c1ccc(OCCCC(=O)OCc2nnc(-c3ccc(Cl)cc3)o2)cc1 | nt | 8.3* | -6 | 0 | 1 | -2 | 8.4* | 0
SMILES | esBAF inh | SMARCA2 act | Rtt109 Vps75 | Dyrk1A ADPGlo | CDK5 inh | dFosB activator | SMARCA2 act conf | GAL4-VP16 Luc
Cc1cccc(S(=O)(=O)N2C[C@@H](O)COC[C@@H]3O[C@H](CC(=O)N4CCN(C)CC4)CC[C@H]32)c1 | -4 | nt | nt | nt | nt | nt | nt | nt
COC(=O)c1ccc(C(=O)OC)c(NC(=S)N2CCN(c3cccc(Cl)c3)CC2)c1 | -4 | 11* | -5 | 9 | -1 | 2 | -6 | -1
CC(=O)Nc1ccc(C(=O)OCCc2ccccc2)cc1 | nt | 8.8* | 6 | 1 | -2 | -10 | 6 | 1
Cc1ccnc(N2C(=O)c3cccc4c([N+](=O)[O-])ccc(c34)C2=O)c1 | -1 | 9.9* | 1 | -5 | 2 | -5 | -14 | 4
C[C@@H]1CN([C@H](C)CO)C(=O)c2cc(NC(=O)Nc3ccc(C(F)(F)F)cc3)ccc2O[C@@H](C)CCCCO[C@@H]1CN(C)C(=O)Cc1ccccc1 | -1 | nt | nt | nt | nt | nt | nt | nt
COc1ccc(-c2nc3ccccc3s2)cc1NC(C)=O | 39 | 9.7* | 7 | -2 | 1 | -17 | 7 | 14*
C=CCn1c(SCC(=O)Nc2ccc(-c3nc4ccc(C)cc4s3)cc2)nnc1-c1ccncc1 | 35 | 8.9* | 11 | 0 | 1 | 5 | 5 | 9.2*
CC(=O)c1ccc(NC(=O)c2cccs2)cc1 | 32 | 12* | 5 | 1 | 0 | -8 | 10* | 10*
COc1ccc(NC(=O)N[C@H]2CC[C@@H](CC(=O)NCc3ccccn3)O[C@@H]2CO)cc1 | 3 | nt | nt | nt | nt | nt | nt | nt
O=C(N/N=C/c1ccc(Cl)cc1Cl)c1ccc2nc[nH]c2c1 | 28 | 2 | -1 | 3 | 0 | 1 | nt | nt
C[C@@H]1CN([C@@H](C)CO)C(=O)c2cc(NC(=O)c3ccccc3)ccc2O[C@@H](C)CCCCO[C@@H]1CN(C)C(=O)C1CCCCC1 | -3 | nt | nt | nt | nt | nt | nt | nt
O=C(C[C@@H]1C[C@H]2c3cc(NC(=O)c4cccnc4)ccc3O[C@H]2[C@H](CO)O1)NC1CCCCC1 | -2 | nt | nt | nt | nt | nt | nt | nt
CCS(=O)(=O)c1ccc(O)c(NC(=O)COc2ccc(OC)cc2)c1 | -4 | 8.1* | 3 | -2 | -1 | 3 | -2 | -1
CO[C@H](CN(C)S(=O)(=O)c1ccc(Cl)cc1)[C@H](C)CN(C(=O)Nc1ccccc1F)[C@@H](C)CO | 5 | nt | nt | nt | nt | nt | nt | nt
O=C(N/N=C/c1ccc(-c2ccccc2C(=O)O)o1)c1cccs1 | nt | 8.6* | -5 | 0 | -5 | -4 | 1 | 3
CCc1ccc2[nH]c(=O)c(CN(CCN(CC)CC)C(=O)Nc3ccccc3OC)cc2c1 | 1 | 9.0* | 18 | 7 | 2 | -8 | -1 | 1
COc1ccc(C(=O)Nc2ccccc2C(=O)N/N=C/c2ccncc2)cc1OC | nt | 8.5* | 0 | nt | 2 | 12 | 18* | 6.0*
